Test [1] in a line: NCI Yeast Anticancer Drug Screen. Data for the rad50 strain (AID 155).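 Note: 0% = growth of vehicle-only cultures of the same strain.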 The note with it: S. cerevisiae rad50 strain growth inhibition; at 50.0 µM; stronger effect = higher value. The method, boiled down: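 Compounds were tested on a yeast strain with an engineered DNA damage repair alteration; the reported value is growth inhibition normalised to vehicle treatment.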
Test [2] is described as follows: NCI Yeast Anticancer Drug Screen. Data for the mec2-1 strain (AID 157). The note with it: S. cerevisiae mec2-1 strain, at 50.0 µM, stronger effect = higher value. The essentials: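 Test agents were screened against the mec2-1 yeast strain, with defined DNA repair or cell cycle alteration. Growth was scored as inhibition against vehicle-only controls.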
Test [3] is described as follows: NCI Yeast Anticancer Drug Screen. Data for the sgs1 mgt1 strain (AID 161).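 Note: 0% = growth of cultures given vehicle only.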 The note with it: S. cerevisiae sgs1 mgt1 strain, at 50.0 µM, stronger effect = higher value. The essentials: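 Inhibition of yeast growth, normalised to vehicle-treated controls, is reported for a strain bearing genetic alterations in DNA damage repair.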
Test [4] in a line: NCI Yeast Anticancer Drug Screen. Data for the cln2 rad14 strain (AID 165).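 Note: 0% = growth equal to vehicle treated cultures.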 The note with it: S. cerevisiae cln2 rad14 strain, at 50.0 µM, stronger effect = higher value. The essentials: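 Growth of compound-exposed yeast (cln2 rad14 genotype) measured and expressed as inhibition relative to vehicle.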
A short description of test [5]: NCI Yeast Anticancer Drug Screen. Data for the bub3 strain (AID 167). As to conditions: S. cerevisiae bub3 mutant strain, at 50.0 µM, stronger effect = higher value. The essentials: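 Growth of a checkpoint-deficient yeast mutant is measured after compound exposure. Values represent inhibition relative to vehicle.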
Test [6] can be described thus: NCI Yeast Anticancer Drug Screen. Data for the mlh1 rad18 strain (AID 175). As to conditions: S. cerevisiae mlh1 rad18 strain growth inhibition; at 50.0 µM; stronger effect = higher value. The essentials: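 In this whole-cell yeast screen, a strain with altered DNA damage repair is challenged with compound, and its growth is measured against matched vehicle-treated controls.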

The panel holds about 79,000 compounds, 15% with a hit somewhere; the sample as a whole holds those more often. Values without a mark were called inactive. The source made the active and inactive calls. Cut-off read from the data, not from the text of the source: active = growth inhibition above about 70%; inactive = the rest. Where a SMILES comes first, the peptide text is derived from it. The star is where a group is joined. Cbz = O=C(OCc1ccccc1)*; Boc = CC(C)(C)OC(=O)*; OSu = O=C1CCC(=O)N1O*

Regarding `CCCCCCCCCCCCCCCCS(=O)(=O)N/N=C/c1ccc(N(C)C)cc1`, the growth inhibition in test [1] is 26.1%; in test [2], 13.3%; in test [3] it was 17.1%; in test [4] it was 12.3%; in test [5] it was 1.95%; in test [6] it was 13.7%.
For the compound `O=C1C(NCCc2ccc(O)c(O)c2)=CC(=O)c2ncccc21`, the growth inhibition in test [1] was 35.5%; in test [2], 34.6%; in test [3], 32.1%; in test [4], 24.1%; in test [5], 6.3%; in test [6], -5.35%.
For `O=C(/C=C/c1ccc(O)cc1)OCC1OC(Oc2cc(O)c3c(c2)OC(c2ccc(O)cc2)CC3=O)C(O)C(O)C1O` (stereo not given), the growth inhibition in test [1] is 9.35%; in test [2] it was -7.45%; in test [3] it was 9.6%; in test [4] it was -16.1%; in test [5] it was 14.3%; in test [6], 5.1%.
Regarding `O=C(NNc1ccccc1)C1C2CC3OC(=O)C1C3C2` (stereo not given), the growth inhibition in test [1] was 54%; in test [2], 82.1% (active); in test [3], 77.6% (active); in test [4], 52.4%; in test [5] it was 79.8% (active); in test [6], 68.5%.
As to `Cc1c(C(=O)Nc2ccc(Cl)cc2)nc(N)nc1-c1cccc(Cl)c1`, the growth inhibition in test [1] is -18.9%; in test [2], -8.85%; in test [3] it was 2.3%; in test [4], 1.1%; in test [5] it was -3.6%; in test [6] it was -8.7%.
Turning to `CSc1cc(=O)n(C2OC(CO)C(O)C2O)c(=O)[nH]1` (stereo not given), the growth inhibition was 9.05% in test [1]; -5.35% in test [2]; 17.6% in test [3]; -14.9% in test [4]; 10.1% in test [5]; 25.7% in test [6].
Take `COC(=O)c1nc(=S)[nH]c(C(=O)OC)c1C(=O)c1cccc2ccccc12`: the growth inhibition in test [1] was 8.6%; in test [2] it was 34.4%; in test [3], 4.35%; in test [4], -24.3%; in test [5] it was -5.5%; in test [6], 13.1%.
Turning to `O=C1c2ccccc2C2(O)Oc3cccc(O)c3C12O` (stereo not given), the growth inhibition is 6.45% in test [1]; 4.55% in test [2]; -2% in test [3]; -14.9% in test [4]; 2.85% in test [5]; 49.9% in test [6].
Regarding `CC1(O)CC2C=CC1CC2` (stereo not given), the growth inhibition is 9.65% in test [1]; 7.15% in test [2]; 4.6% in test [3]; 4% in test [4]; 9.55% in test [5]; 13.8% in test [6].
Regarding `CCC1(C)C(=O)C(C)(CC)C1=O` (stereo not given), the growth inhibition is 23.6% in test [1]; 20.6% in test [2]; 21.4% in test [3]; 0.6% in test [4]; 20% in test [5]; 6.85% in test [6].
As to `O=C(OCCOc1ccc(Cl)cc1Cl)c1ccccc1O`, the growth inhibition in test [1] was -2.4%; in test [2], -17.4%; in test [3] it was -1.85%; in test [4], -12.8%; in test [5], 11.6%; in test [6] it was 0.3%.
Regarding `CC(C(=O)c1ccccc1)C(=O)c1ccccc1`, the growth inhibition was -2.7% in test [1]; -13% in test [2]; -7.9% in test [3]; -9.95% in test [4]; -5.8% in test [5]; -1.65% in test [6].
As for `CC(C)(C)OC(=O)NC(Cc1ccc(O)cc1)C(=O)NC(CCCCN)C(=O)NC(Cc1ccc(O)cc1)C(=O)NC(CCCCN)C(=O)ON1C(=O)CCC1=O` (stereo not given) (Boc-YKYK-OSu; configuration not given here), the growth inhibition in test [1] was -12.2%; in test [2], -15.5%; in test [3], -6.7%; in test [4], 29.1%; in test [5], -2.8%; in test [6], 4.45%.
Regarding `O=[N+]([O-])c1ccc(N/N=C(/c2ccccc2)C2CCCC2)c([N+](=O)[O-])c1`, the growth inhibition in test [1] is 11.4%; in test [2] it was 18.6%; in test [3], 12.8%; in test [4], 7.9%; in test [5], 11.9%; in test [6], 12.9%.
As for `C[N+](C)(N)Cc1csc(-c2ccc(Cl)cc2)n1`, the growth inhibition in test [1] is -31.3%; in test [2], -39.3%; in test [3], -12.7%; in test [4] it was -8.1%; in test [5], -24.6%; in test [6] it was -10.5%.
As to `O=C(Nc1nc(C23CC4CC(CC(C4)C2)C3)cs1)c1cc2ccccc2oc1=O`, the growth inhibition is -1.45% in test [1]; -26.5% in test [2]; -3.45% in test [3]; -30.4% in test [4]; -23.9% in test [5]; -17.4% in test [6].
On to `COc1cccc(CNc2ncnc3nc[nH]c23)c1`, for which the growth inhibition in test [1] is 16.5%; in test [2] it was 1.85%; in test [3] it was 14.7%; in test [4], 4%; in test [5], -3.85%; in test [6], 24.6%.
As to `CCOC(=O)C(C)NC(=O)C(C)NC(=O)C(C)NC(=O)C(C)NC(=O)C(C)NC(=O)C(C)NC(=O)C(C)NC(=O)OCc1ccccc1` (stereo not given) (Cbz-AAAAAAA-OEt; configuration not given here), the growth inhibition was -16.2% in test [1]; -23.4% in test [2]; -21.4% in test [3]; 16.6% in test [4]; 5.4% in test [5]; -8.45% in test [6].
For the compound `CCCCC(=O)CCCC`, the growth inhibition was 3.55% in test [1]; -14% in test [2]; -5.1% in test [3]; -3.3% in test [4]; -4.95% in test [5]; 4.35% in test [6].
`CCOC(=O)C1=C(C)NC(=O)NC1c1cccc(OC)c1O` (stereo not given): the growth inhibition in test [1] was 11%; in test [2], 0.15%; in test [3], 16.7%; in test [4], 9.7%; in test [5], 30.8%; in test [6], 18.1%.

The values are drawn from PubChem BioAssay (NCI).
